From PubChem BioAssay (Tox21)
Results filed as inconclusive are left out. Active and inactive are the calls of the source. Unless noted, calls come from the whole dose curve; as a rule, active = well fitted curve in the direction sought with a large enough effect in the repeat runs; inconclusive = weak or mixed curves; inactive = no such curve, though single readings can be large; an effect the other way counts as inactive or inconclusive.

Experiments:
[1] = qHTS assay to identify aromatase inhibitors - cell viability counter screen (AID 743084);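 note: cells stimulated with testosterone during compound exposure; nearly all actives have a fitted effect of over 55% in size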
[2] = molecular target: Aryl hydrocarbon receptor (Homo sapiens) (UniProt P35869); experiment: qHTS assay to identify small molecule that activate the aryl hydrocarbon receptor (AhR) signaling pathway (AID 743085);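 note: HG2L7.5c1 human HepG2 liver cells with stably integrated DRE-driven firefly reporter; series mostly up to about 70 µM; nearly all actives have a fitted effect of over 15% in size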
Aryl hydrocarbon receptor (Homo sapiens), sequence (P35869 whole entry, looked up): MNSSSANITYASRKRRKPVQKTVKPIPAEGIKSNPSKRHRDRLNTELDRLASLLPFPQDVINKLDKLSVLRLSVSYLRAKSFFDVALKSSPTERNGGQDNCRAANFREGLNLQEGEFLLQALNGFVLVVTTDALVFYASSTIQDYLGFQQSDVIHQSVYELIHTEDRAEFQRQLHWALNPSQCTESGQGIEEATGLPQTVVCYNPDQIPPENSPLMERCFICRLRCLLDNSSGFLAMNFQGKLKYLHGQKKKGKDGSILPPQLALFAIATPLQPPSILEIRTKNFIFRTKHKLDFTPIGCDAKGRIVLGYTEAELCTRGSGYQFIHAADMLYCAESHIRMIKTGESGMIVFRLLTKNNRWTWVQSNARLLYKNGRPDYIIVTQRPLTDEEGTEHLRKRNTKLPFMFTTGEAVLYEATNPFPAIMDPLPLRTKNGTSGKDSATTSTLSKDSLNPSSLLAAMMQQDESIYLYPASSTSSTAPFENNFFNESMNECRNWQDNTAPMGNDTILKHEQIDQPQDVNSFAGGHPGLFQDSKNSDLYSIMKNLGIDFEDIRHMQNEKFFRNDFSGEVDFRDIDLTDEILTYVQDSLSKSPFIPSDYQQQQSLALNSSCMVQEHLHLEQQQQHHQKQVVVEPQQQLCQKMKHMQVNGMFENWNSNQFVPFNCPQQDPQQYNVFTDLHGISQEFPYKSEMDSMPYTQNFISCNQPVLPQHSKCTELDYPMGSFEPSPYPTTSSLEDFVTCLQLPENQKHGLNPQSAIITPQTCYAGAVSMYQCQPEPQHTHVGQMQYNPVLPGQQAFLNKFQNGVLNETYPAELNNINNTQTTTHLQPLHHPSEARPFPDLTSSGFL
How it was run: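 Cell line HG2L7.5c1 (human hepatoma, 20× DRE-luc). Plated, 5 h 37C, compound/DMSO added, 24 h 37C. CellTiter-Fluor 30 min 37C → fluorescence; then ONE-Glo 30 min RT → luminescence.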

[3] = qHTS assay to identify small molecule that activate the aryl hydrocarbon receptor (AhR) signaling pathway - cell viability counter screen (AID 743086);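 note: HepG2 liver cells carrying the AhR DRE luciferase reporter; series mostly up to about 70 µM; nearly all actives have a fitted effect of over 45% in size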
How it was run: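 HepG2-AhR-luc (HG2L7.5c1) cells, 4000/well, were preincubated 5 h at 37C, exposed to compound in qHTS format for 24 hr at 37C, then given CellTiter-Fluor for 30 min; viability was read as fluorescence in the reporter wells.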

[4] = molecular target: Peroxisome proliferator-activated receptor gamma (Homo sapiens) (UniProt P37231); experiment: qHTS assay to identify small molecule agonists of the peroxisome proliferator-activated receptor gamma (PPARg) signaling pathway (AID 743094; active = well fitted activation curve with a large enough effect in the signal ratio in the repeat runs, not every such curve was filed as active; the % refers to the signal ratio)
Peroxisome proliferator-activated receptor gamma (Homo sapiens), sequence (P37231 whole entry, looked up): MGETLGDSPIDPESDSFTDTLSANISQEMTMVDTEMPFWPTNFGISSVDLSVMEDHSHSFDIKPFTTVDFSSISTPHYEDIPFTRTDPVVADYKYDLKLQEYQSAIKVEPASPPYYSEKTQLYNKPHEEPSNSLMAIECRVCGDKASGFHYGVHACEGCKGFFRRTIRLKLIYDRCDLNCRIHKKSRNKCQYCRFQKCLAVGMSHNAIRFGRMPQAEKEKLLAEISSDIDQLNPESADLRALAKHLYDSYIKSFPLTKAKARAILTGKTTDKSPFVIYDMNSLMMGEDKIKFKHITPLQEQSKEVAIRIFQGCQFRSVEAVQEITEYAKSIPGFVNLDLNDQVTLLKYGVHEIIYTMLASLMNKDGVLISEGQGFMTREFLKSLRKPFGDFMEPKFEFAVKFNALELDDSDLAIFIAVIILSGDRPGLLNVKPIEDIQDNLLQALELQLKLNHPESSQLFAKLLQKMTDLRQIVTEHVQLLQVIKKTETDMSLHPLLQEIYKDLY
How it was run: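 Agonism was assessed in a beta-lactamase reporter system, HEK293H cells with a stably integrated UAS-bla construct under PPARg control; the 17 h treatment at 37C preceded a 1 h room-temperature FRET substrate read.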

[5] = molecular target: Peroxisome proliferator-activated receptor gamma (Homo sapiens) (UniProt P37231); experiment: qHTS assay to identify small molecule antagonists of the peroxisome proliferator-activated receptor gamma (PPARg) signaling pathway (AID 743191; calls by dose curve; note: series mostly up to about 63 µM; nearly all actives have a fitted effect of over 30% in size)
How it was run: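 GeneBLAzer PPARg UAS-bla HEK293H cells carrying a UAS-driven beta-lactamase reporter were plated at 3000 cells/well, preincubated 5 h at 37C, then given compound for 17 h at 37C; LiveBLAzer B/G FRET substrate was read after 1 h at room temperature.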

[6] = qHTS assay to identify small molecule antagonists of the peroxisome proliferator-activated receptor gamma (PPARg) signaling pathway - cell viability counter screen (AID 743194); note: nearly all actives have a fitted effect of over 55% in size
How it was run: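 PPARg-UAS-bla HEK293H cells were plated, rested 5 h at 37 C, then treated with compounds plus rosiglitazone (50 nM final) for 17 h at 37 C; viability was then read by CellTiter-Glo luminescence after 30 min at room temperature.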

[7] = qHTS assay for small molecule agonists of the antioxidant response element (ARE) signaling pathway (AID 743202; active = well fitted activation curve with a large enough effect in the signal ratio in the repeat runs, not every such curve was filed as active; the % refers to the signal ratio)
How it was run: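 Following a 16 h, 37 C exposure of reporter HepG2 cells (ARE-driven beta-lactamase, 2,000 cells/well) to compounds, FRET substrate was applied for 2 h at room temperature and fluorescence intensity recorded.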

[8] = qHTS assay for small molecule agonists of the antioxidant response element (ARE) signaling pathway - cell viability counter screen (AID 743203; calls by dose curve; note: nearly all actives have a fitted effect of over 55% in size)
How it was run: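 ATP content via CellTiter-Glo luminescence served as the viability measure. Cells: ARE-bla HepG2, 2,000 per well. Exposure: 16 hrs, 37C/5% CO2.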

[9] = qHTS assay for small molecule activators of the heat shock response signaling pathway - cell viability counter screen (AID 743209); note: nearly all actives have a fitted effect of over 50% in size
How it was run: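 Compounds dissolved in DMSO were added to overnight-plated HSE-bla HeLa cells and left 5 h at 37 C. Cell viability was quantified by luminescence using CellTiter-Glo.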

[10] = qHTS assay for small molecule activators of the heat shock response signaling pathway (AID 743210; active = well fitted activation curve with a large enough effect in the signal ratio in the repeat runs, with a control signal flat, not every such curve was filed as active; the % refers to the signal ratio; note: series mostly up to about 63 µM)
How it was run: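 Heat shock element–beta-lactamase HeLa reporter cells; qHTS with compounds for 5 h at 37 C; detection by FRET substrate fluorescence after 2.5 h at RT.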

[11] = qHTS assay to identify small molecule agonists of the peroxisome proliferator-activated receptor delta (PPARd) signaling pathway - cell viability counter screen (AID 743211); note: nearly all actives have a fitted effect of over 55% in size
How it was run: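 HEK293H PPARd-bla, 3000 cells/well; 5 h preincubation 37C/5% CO2; cpd in DMSO, 17 h 37C; B/G FRET substrate 2 h RT; CellTiter-Glo 30 min RT, luminescence.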

[12] = molecular target: Peroxisome proliferator-activated receptor delta (Homo sapiens) (UniProt Q03181); experiment: qHTS assay to identify small molecule agonists of the peroxisome proliferator-activated receptor delta (PPARd) signaling pathway (AID 743212; calls by dose curve)
Peroxisome proliferator-activated receptor delta (Homo sapiens), sequence (Q03181 whole entry, looked up): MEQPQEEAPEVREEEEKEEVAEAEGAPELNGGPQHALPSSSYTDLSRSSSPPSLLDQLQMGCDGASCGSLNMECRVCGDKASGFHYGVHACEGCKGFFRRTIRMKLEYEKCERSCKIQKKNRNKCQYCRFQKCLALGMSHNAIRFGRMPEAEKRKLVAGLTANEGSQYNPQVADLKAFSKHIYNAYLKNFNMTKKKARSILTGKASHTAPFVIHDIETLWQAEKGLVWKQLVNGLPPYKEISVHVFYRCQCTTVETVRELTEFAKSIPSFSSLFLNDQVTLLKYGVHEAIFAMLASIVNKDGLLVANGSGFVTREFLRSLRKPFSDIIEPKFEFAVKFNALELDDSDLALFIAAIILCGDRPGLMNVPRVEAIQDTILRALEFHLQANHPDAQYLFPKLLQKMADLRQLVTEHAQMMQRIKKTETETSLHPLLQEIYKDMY
How it was run: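 Beta-lactamase reporter read by fluorescence (LiveBLAzer B/G FRET, 2 h, room temperature). Test agents, in DMSO, incubated at 37 C with PPARd-bla HEK293H cells.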

[13] = qHTS assay to identify small molecule antagonists of the peroxisome proliferator-activated receptor delta (PPARd) signaling pathway - cell viability counter screen (AID 743213); note: nearly all actives have a fitted effect of over 50% in size
How it was run: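 CellTiter-Glo was added to PPARd-bla HEK293H wells following 17 h compound treatment in the presence of 300 nM L165041. Luminescence was recorded after 30 min at room temperature.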

[14] = molecular target: Peroxisome proliferator-activated receptor delta (Homo sapiens) (UniProt Q03181); experiment: qHTS assay to identify small molecule antagonists of the peroxisome proliferator-activated receptor delta (PPARd) signaling pathway (AID 743215; active = well fitted inhibition curve with a large enough effect in the signal ratio in the repeat runs, not every such curve was filed as active; the % refers to the signal ratio;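 note: cells stimulated with agonist L165041 at 300 nM final during compound exposure; series mostly up to about 62 µM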)
How it was run: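 Here, a reporter line (HEK293H, beta-lactamase under a UAS) measures PPARd signaling. Compounds are tested against agonist L165041 at 300 nM final concentration over 17 h at 37 C, with fluorescence read after substrate.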

[15] = qHTS assay to identify small molecule agonists of the farnesoid-X-receptor (FXR) signaling pathway - cell viability counter screen (AID 743218); note: nearly all actives have a fitted effect of over 45% in size
How it was run: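 Quantitative HTS counter screen measuring ATP-based viability via CellTiter-Glo luminescence in HEK 293T cells carrying a UAS-driven beta-lactamase reporter, after 16 h compound exposure at 37 C.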

[16] = qHTS assay to identify small molecule antagonists of the farnesoid-X-receptor (FXR) signaling pathway - cell viability counter screen (AID 743221; active = well fitted cell-killing curve with a large enough effect in the repeat runs, not every such curve was filed as active; note: nearly all actives have a fitted effect of over 50% in size)
How it was run: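 Luminescence from CellTiter-Glo measures cytotoxicity in GeneBLAzer FXR-UAS-bla HEK 293T cells. Cells were exposed to compounds with 50 uM chenodeoxycholic acid (final) for 16 h at 37 C, in wells also used for the reporter readout.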

[17] = molecular target: Vitamin D3 receptor (Homo sapiens) (UniProt P11473); experiment: qHTS assay to identify small molecule agonists of the vitamin D receptor (VDR) signaling pathway (AID 743222; calls by dose curve)
Vitamin D3 receptor (Homo sapiens), sequence (P11473 whole entry, looked up): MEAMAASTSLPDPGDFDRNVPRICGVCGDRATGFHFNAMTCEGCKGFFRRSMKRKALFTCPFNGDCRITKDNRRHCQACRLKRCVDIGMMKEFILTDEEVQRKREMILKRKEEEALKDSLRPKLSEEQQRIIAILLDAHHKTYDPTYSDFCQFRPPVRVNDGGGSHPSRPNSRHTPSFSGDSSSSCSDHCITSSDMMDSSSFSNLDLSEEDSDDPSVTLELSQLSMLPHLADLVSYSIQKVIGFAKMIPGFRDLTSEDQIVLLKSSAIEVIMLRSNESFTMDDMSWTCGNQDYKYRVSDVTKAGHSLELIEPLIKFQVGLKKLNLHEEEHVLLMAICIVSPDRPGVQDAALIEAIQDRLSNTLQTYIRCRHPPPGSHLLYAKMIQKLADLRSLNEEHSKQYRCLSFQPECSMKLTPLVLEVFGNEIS
How it was run: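 Tox21 cell reporter format: VDR-bla line, 16 h compound exposure in 5% CO2 at 37C, then fluorescence intensity after 2 h with LiveBLAzer B/G FRET substrate.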

[18] = molecular target: Bile acid receptor (Homo sapiens) (UniProt Q96RI1); experiment: qHTS assay to identify small molecule antagonists of the farnesoid-X-receptor (FXR) signaling pathway (AID 743217; active = well fitted inhibition curve with a large enough effect in the signal ratio in the repeat runs, not every such curve was filed as active; the % refers to the signal ratio)
Bile acid receptor (Homo sapiens), sequence (Q96RI1 whole entry, looked up): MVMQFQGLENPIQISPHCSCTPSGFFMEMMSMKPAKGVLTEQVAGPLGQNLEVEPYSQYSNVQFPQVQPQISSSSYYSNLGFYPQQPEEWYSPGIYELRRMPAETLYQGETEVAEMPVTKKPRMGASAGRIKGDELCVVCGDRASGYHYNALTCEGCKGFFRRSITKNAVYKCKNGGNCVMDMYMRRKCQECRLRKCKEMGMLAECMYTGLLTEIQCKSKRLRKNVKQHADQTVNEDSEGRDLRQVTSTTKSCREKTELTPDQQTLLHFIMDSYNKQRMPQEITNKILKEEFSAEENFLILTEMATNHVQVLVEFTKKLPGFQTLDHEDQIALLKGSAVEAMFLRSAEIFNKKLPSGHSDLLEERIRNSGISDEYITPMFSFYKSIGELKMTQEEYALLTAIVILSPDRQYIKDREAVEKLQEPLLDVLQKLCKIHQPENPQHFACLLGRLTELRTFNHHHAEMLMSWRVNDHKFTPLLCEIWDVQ
How it was run: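 Test compounds are pin-transferred onto FXR-bla HEK 293T cells, then chenodeoxycholic acid is added at 50 uM final. After 16 h at 37 °C, LiveBLAzer B/G substrate is applied for 2 h at room temperature and fluorescence read.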

[19] = molecular target: Bile acid receptor (Homo sapiens) (UniProt Q96RI1); experiment: qHTS assay to identify small molecule agonists of the farnesoid-X-receptor (FXR) signaling pathway (AID 743220; active = well fitted activation curve with a large enough effect in the signal ratio in the repeat runs, not every such curve was filed as active; the % refers to the signal ratio)
How it was run: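 FXR-UAS-bla HEK 293T cells carrying a UAS-driven beta-lactamase reporter were plated for 5 h at 37C/5% CO2, then exposed to DMSO-dissolved Tox21 10K compounds for 16 h at 37C. A LiveBLAzer B/G FRET substrate was loaded for 2 h at room temperature before fluorescence reading.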

Measured: Potency

O=C(c1ccccc1)C(O)c1ccccc1 (stereo unspecified)
not listed: [18] | [19]
inactive: all other assays above

O=S(=O)(O)c1ccc2cc(O)ccc2c1
not listed: [12] | [13] | [14] | [17] | [18] | [19]
inactive: all other assays above

CCCN(CCC)S(=O)(=O)c1ccc(C(=O)O)cc1
not listed: [9] | [17]
inactive: all other assays above

O=C(O)C(=O)O
not listed: [12] | [14] | [17] | [18] | [19]
inactive: all other assays above

Nc1ccc(S(=O)(=O)Nc2nccs2)cc1
not listed: [17] | [18] | [19]
inactive: all other assays above

O=C(C1CCCCC1)N1CC(=O)N2CCc3ccccc3C2C1 (stereo unspecified)
not listed: [17] | [18] | [19]
inactive: all other assays above

Cc1cc(=O)n(-c2ccccc2)n1C
not listed: [10] | [12] | [13] | [14] | [17]
inactive: all other assays above

O=c1cc[nH]c(=S)[nH]1
not listed: [9] | [13] | [17]
inactive: all other assays above

O=C(O)CCCCCCCC(=O)O
not listed: [12] | [13] | [14] | [17] | [18] | [19]
inactive: all other assays above
